Test [1] deals with T1, Aurora kinase C (Homo sapiens) (UniProt Q9UQB9).
T1 sequence (whole entry): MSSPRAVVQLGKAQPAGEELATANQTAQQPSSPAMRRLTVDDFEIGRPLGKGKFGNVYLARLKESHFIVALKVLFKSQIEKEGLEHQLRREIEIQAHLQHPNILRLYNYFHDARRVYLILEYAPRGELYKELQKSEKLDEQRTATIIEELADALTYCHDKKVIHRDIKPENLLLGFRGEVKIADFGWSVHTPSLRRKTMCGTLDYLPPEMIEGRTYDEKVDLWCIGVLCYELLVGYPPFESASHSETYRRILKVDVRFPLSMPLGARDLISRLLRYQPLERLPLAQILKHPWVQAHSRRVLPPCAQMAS
The conditions noted are these: at 1 µM.

Test [2] deals with T1, Aurora kinase C (Homo sapiens). The conditions noted are these: at 10 µM.
Test [3] has as its target Tyrosine-protein kinase receptor UFO (Homo sapiens) (UniProt P30530). To be noted: at 1 µM.
For test [4] the target is unchanged. The conditions noted are these: at 10 µM.
Test [5] addresses Protein-tyrosine kinase 6 (Homo sapiens) (UniProt Q13882). The conditions noted are these: at 1 µM.
Test [6] shares this target. The conditions noted are these: at 10 µM.
The target of test [7] is Tyrosine-protein kinase BTK (Homo sapiens) (UniProt Q06187). The conditions noted are these: at 1 µM.
Test [8] has the same target. The conditions noted are these: at 10 µM.
Test [9] concerns the target Tyrosine-protein kinase Blk (Homo sapiens) (UniProt P51451). The conditions noted are these: at 1 µM.
Test [10] has the same target. To be noted: at 10 µM.

Sequence of Tyrosine-protein kinase Blk (Homo sapiens) (P51451 2-505 limits assumed): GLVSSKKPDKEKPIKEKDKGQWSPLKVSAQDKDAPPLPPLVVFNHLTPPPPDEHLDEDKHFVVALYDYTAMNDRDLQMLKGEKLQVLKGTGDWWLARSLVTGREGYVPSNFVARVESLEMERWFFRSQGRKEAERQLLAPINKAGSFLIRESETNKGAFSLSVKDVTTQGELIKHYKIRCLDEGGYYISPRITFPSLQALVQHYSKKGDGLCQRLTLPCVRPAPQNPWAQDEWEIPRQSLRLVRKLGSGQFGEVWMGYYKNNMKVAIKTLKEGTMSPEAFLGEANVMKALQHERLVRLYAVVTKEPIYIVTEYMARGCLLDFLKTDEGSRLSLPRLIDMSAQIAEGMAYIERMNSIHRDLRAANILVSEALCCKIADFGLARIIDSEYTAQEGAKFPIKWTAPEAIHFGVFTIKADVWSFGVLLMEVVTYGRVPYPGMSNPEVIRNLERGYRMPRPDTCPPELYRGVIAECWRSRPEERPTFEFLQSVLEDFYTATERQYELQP
Sequence of Protein-tyrosine kinase 6 (Homo sapiens) (Q13882 whole entry, looked up): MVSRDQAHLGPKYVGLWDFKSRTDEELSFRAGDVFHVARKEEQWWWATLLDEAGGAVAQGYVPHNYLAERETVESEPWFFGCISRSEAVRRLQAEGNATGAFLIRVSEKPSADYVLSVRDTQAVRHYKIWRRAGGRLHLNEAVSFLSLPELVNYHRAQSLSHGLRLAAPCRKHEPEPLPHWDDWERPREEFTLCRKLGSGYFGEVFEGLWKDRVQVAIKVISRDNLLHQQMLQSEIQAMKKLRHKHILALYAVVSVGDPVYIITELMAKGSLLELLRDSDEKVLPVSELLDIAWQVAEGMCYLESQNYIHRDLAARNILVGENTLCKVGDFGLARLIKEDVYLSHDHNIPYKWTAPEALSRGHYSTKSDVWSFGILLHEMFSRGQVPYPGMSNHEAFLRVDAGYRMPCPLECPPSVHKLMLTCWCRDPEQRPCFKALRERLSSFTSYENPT
Sequence of Tyrosine-protein kinase BTK (Homo sapiens) (Q06187 whole entry): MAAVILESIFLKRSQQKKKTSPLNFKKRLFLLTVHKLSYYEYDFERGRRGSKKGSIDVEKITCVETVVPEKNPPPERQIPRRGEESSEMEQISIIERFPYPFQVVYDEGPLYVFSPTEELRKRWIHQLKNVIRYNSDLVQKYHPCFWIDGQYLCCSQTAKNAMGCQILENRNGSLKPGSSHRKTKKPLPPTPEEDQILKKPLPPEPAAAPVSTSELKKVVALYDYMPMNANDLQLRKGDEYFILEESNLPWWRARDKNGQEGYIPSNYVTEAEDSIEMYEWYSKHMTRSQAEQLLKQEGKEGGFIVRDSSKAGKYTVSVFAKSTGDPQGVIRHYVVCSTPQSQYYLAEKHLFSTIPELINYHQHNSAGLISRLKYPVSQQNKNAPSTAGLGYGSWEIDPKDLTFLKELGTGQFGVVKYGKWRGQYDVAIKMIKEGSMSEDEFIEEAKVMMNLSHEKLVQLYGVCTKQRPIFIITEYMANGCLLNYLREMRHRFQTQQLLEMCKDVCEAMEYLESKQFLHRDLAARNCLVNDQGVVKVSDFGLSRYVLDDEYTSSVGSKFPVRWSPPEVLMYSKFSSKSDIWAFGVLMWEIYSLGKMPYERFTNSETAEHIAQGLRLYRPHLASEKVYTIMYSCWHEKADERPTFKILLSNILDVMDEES
Sequence of Tyrosine-protein kinase receptor UFO (Homo sapiens) (P30530 whole entry): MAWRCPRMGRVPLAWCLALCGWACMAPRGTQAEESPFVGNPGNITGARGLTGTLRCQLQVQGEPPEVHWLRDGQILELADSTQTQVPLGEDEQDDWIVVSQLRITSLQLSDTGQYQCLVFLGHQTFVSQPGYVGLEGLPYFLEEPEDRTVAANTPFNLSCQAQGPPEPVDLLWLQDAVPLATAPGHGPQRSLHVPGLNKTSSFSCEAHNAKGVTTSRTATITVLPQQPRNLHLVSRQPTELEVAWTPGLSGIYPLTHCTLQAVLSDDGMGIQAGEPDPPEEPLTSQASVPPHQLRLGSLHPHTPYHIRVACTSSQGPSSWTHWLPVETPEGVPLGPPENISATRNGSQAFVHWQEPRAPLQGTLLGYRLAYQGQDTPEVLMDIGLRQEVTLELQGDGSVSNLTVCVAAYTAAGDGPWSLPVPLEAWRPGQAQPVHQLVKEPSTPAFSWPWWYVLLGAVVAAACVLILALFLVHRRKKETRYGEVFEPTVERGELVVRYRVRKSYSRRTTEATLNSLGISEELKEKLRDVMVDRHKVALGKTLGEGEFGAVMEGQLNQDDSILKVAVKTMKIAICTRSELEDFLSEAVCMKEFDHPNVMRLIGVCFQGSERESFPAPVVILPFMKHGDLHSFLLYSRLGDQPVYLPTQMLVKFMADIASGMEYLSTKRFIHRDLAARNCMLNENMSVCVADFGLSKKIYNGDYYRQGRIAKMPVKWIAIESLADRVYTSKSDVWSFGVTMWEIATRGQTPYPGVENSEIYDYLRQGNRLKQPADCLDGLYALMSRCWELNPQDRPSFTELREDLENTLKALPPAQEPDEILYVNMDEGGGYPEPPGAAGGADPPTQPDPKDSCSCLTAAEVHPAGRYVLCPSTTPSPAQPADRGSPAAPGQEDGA

Turning to `CC(C)n1cnc2c(NCc3ccccc3)nc(NCCCO)nc21`, the residual activity in [1] amounted to 95%; in [2], 89%; in [3] it was 105%; in test [4], 75%; in [5], 89%; in [6] it was 82%. Further, the residual activity stood at 93% in [7], 94% in test [8], 78% in test [9] and 71% in [10].

Take `CO[C@H]1C[C@@H]2CC[C@@H](C)[C@@](O)(O2)C(=O)C(=O)N2CCCC[C@H]2C(=O)O[C@H]([C@H](C)C[C@@H]2CC[C@@H](O)[C@H](OC)C2)CC(=O)[C@H](C)/C=C(\C)[C@@H](O)[C@@H](OC)C(=O)[C@H](C)C[C@H](C)/C=C/C=C/C=C/1C`: the residual activity is 79% in [1]; 69% in test [2]; 89% in test [3]; 84% in test [4]; 101% in [5]; 102% in test [6]. The residual activity was determined as 91% in test [7], 106% in test [8], 90% in test [9] and 82% in test [10].

`COc1ccc(CNc2nc(N(CCO)CCO)nc3c2ncn3C(C)C)cc1`: the residual activity in [1] is 75%; in test [2], 85%; in test [3], 92%; in test [4], 75%; in test [5], 104%; in test [6], 101%. Besides, the residual activity was 88% in test [7], 86% in [8], 96% in test [9] and 83% in [10].

Regarding `CCC(=O)Nc1ccc2ncnc(Nc3cccc(Br)c3)c2c1`, the residual activity came to 94% in test [1]; 80% in test [2]; 83% in test [3]; 80% in test [4]; 80% in test [5]; 60% in test [6]. The residual activity in test [7] is 95%; in test [8] it was 78%; in test [9], 112%; in test [10] it was 80%.

In the case of `CCOc1cc2ncnc(Nc3cccc(Br)c3)c2cc1OCC`, the residual activity was 98% in [1]; 52% in test [2]; 66% in test [3]; 31% in test [4]; 18% in test [5]; 2% in test [6]. Moreover, the residual activity in [7] came to 72%; in test [8], 28%; in [9] it was 17%; in test [10], 3%.

Take `Oc1n[nH]c2nnc(-c3c(-c4ccccc4)nn4ccccc34)cc12`: the residual activity in test [1] turned out to be 84%; in test [2] it was 84%; in [3], 118%; in [4], 104%; in [5], 97%; in [6] it was 87%. The residual activity stood at 78% in [7], 33% in test [8], 107% in test [9] and 90% in test [10].

Consider `Oc1ccc(-c2nc(-c3ccc(F)cc3)c(-c3ccncc3)[nH]2)cc1`, for which the residual activity stood at 113% in [1]; 95% in test [2]; 121% in test [3]; 83% in [4]; 49% in test [5]; 5% in [6]. Also, the residual activity in test [7] came out at 108%; in [8], 77%; in [9], 109%; in [10], 44%.

Regarding `Cc1ccc(NC2=CC(=O)c3sc(C)nc3C2=O)cc1`, the residual activity came to 85% in test [1]; 85% in test [2]; 103% in [3]; 112% in [4]; 111% in [5]; 108% in test [6]. Moreover, the residual activity stood at 93% in test [7], 86% in test [8], 112% in test [9] and 96% in test [10].

Consider `Nc1ccc2ncnc(NCCc3ccc(Oc4ccccc4)cc3)c2c1`, for which the residual activity in [1] worked out at 89%; in test [2], 87%; in [3] it was 72%; in test [4] it was 33%; in [5] it was 95%; in [6], 79%. The residual activity came out at 95% in test [7], 94% in test [8], 68% in test [9] and 18% in test [10].

In the case of `CC(C)n1cnc2/c(=N/c3cccc(Cl)c3)nc(NCCO)[nH]c21`, the residual activity was determined as 74% in [1]; 52% in test [2]; 94% in test [3]; 44% in [4]; 105% in test [5]; 100% in test [6]. In addition, the residual activity is 72% in [7], 32% in test [8], 79% in test [9] and 15% in [10].

As for `COc1ccc(OC)c2c(=S)c3ccccc3[nH]c12`, the residual activity in test [1] came out at 78%; in test [2] it was 75%; in test [3], 96%; in test [4], 83%; in [5], 104%; in [6], 104%. Besides, the residual activity was 96% in test [7], 82% in [8], 111% in test [9] and 96% in test [10].

With `O=C1NC(=O)/C(=C/c2ccc3c(c2)OC(F)(F)O3)S1`, the residual activity in [1] was determined as 110%; in [2] it was 80%; in test [3], 98%; in [4], 84%; in [5], 110%; in test [6], 104%. Moreover, the residual activity in test [7] amounted to 86%; in test [8], 95%; in [9], 119%; in test [10] it was 94%.

Take `Ic1cccc(CSc2nnc(-c3ccncc3)o2)c1`: the residual activity in [1] was 79%; in test [2], 74%; in [3], 74%; in test [4], 60%; in [5], 105%; in test [6] it was 96%. Also, the residual activity in [7] stood at 79%; in test [8], 95%; in test [9], 87%; in [10] it was 61%.

For `c1ccc(-c2n[nH]cc2-c2ccnc3ccccc23)nc1`, the residual activity came to 100% in test [1]; 66% in test [2]; 65% in [3]; 80% in [4]; 93% in test [5]; 37% in test [6]. Further, the residual activity came out at 102% in test [7], 100% in test [8], 102% in [9] and 59% in test [10].

On to `COc1ccc(C(=O)Nc2sc3c(c2C(N)=O)CCCC3)cc1OC`, for which the residual activity in test [1] amounted to 97%; in test [2], 76%; in test [3], 76%; in test [4] it was 76%; in test [5] it was 108%; in test [6], 114%. Besides, the residual activity in [7] came to 84%; in test [8], 118%; in test [9], 109%; in [10], 94%.

Turning to `O=C1NC(=O)/C(=C\c2ccc3nccnc3c2)S1`, the residual activity in test [1] turned out to be 106%; in test [2], 59%; in test [3] it was 75%; in [4], 54%; in [5], 99%; in [6] it was 103%. Also, the residual activity in test [7] was found to be 99%; in test [8], 93%; in test [9] it was 114%; in [10] it was 79%.

With `Cc1cc(Nc2nc(-c3ccccc3)nc3ccccc23)n[nH]1`, the residual activity in test [1] is 7%; in test [2], 4%; in [3] it was 33%; in test [4] it was 3%; in [5], 40%; in test [6], 4%. Moreover, the residual activity is 19% in test [7], 0% in test [8], 9% in [9] and 1% in [10].

`CN(C)c1ccc(/C=C2\C(=O)Nc3ccccc32)cc1`: the residual activity in test [1] came to 88%; in test [2], 39%; in [3], 78%; in test [4], 49%; in test [5], 112%; in test [6], 97%. Moreover, the residual activity in test [7] worked out at 113%; in test [8], 86%; in test [9], 87%; in [10] it was 62%.

For `Cn1nc2c3c(cccc31)C(=O)c1ccccc1-2`, the residual activity in test [1] came to 72%; in test [2], 58%; in [3], 90%; in [4], 63%; in [5] it was 103%; in test [7] it was 94%. Further, the residual activity is 76% in test [8], 111% in test [9] and 91% in test [10].

Consider `Cc1cccc(-c2[nH]c(C(C)(C)C)nc2-c2ccc3c(c2)OCO3)n1`, for which the residual activity in [2] was determined as 82%; in test [3] it was 87%; in [4], 81%; in test [6], 102%; in test [10] it was 106%.

Consider `Cc1cncc2cccc(S(=O)(=O)N3CCCN(C(=O)CN)C[C@H]3C)c12`, for which the residual activity in [1] was determined as 5%; in test [2] it was 1%; in [3], 88%; in test [4], 74%; in test [9] it was 122%; in test [10], 75%.

Source of the values: ChEMBL document CHEMBL2218924, “A broad activity screen in support of a chemogenomic map for kinase signalling research and drug discovery” (Biochem J, 2013).
